Potency and affinity values are given separately. Unmarked numbers belong to inactive results. Entries that show only a call come without a potency. Active and inactive are the calls of the source. How the calls were made is not given here.

The assay is described as follows: cytotoxicity in HEK293 cells, dose response, cytotoxicity control, cell-based, plate reader, cherry-pick (AID 651899).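 Further: cells exposed to compound for 48 hours.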 As to conditions: series mostly up to 26 µM.
Turning to `Cc1cccc(-n2c(SCC(=O)N(C)C3CCS(=O)(=O)C3)nc3ccccc3c2=O)c1C` (stereo unspecified), the molecule was called inactive.

Take `Nc1cc(C(=O)O)ccc1Nc1ccccc1`: the molecule was called inactive.

For the molecule `COc1ccc(Cc2c(-c3ccc(OC)c(OC)c3)nc3ccc(C)cn23)c(C)c1`, the result was inactive.

Turning to `C/C=C/c1ccc2c(c1)O[C@@H](CN(C)C(=O)c1ccc3c(c1)OCO3)[C@@H](C)CN([C@@H](C)CO)S2(=O)=O`, the molecule was called inactive.

In the case of `COC(=O)c1c(C(=O)OC)c(-c2ccc(F)cc2)n2c1CS(=O)C2` (stereo unspecified), the call was inactive.

Take `CC(=O)c1ccc(C(=O)N2CCCC(CO)(Cc3ccccc3C)C2)s1` (stereo unspecified): the molecule was classed as inactive.

For the molecule `Cc1ccc(/C=C(\CCC(=O)O)c2nc3ccccc3s2)cc1[N+](=O)[O-]`, the molecule was classed as inactive.

Regarding `O=C(C[C@@H]1C[C@@H]2c3cc(NC(=O)c4cccnc4)ccc3O[C@@H]2[C@@H](CO)O1)NCCc1ccccc1`, the molecule was called inactive.

Turning to `Cc1nc2c(C(=O)N3CCN(c4ccccn4)CC3)cnn2c(C)c1Cc1cccc(Cl)c1`, the molecule was classed as inactive.

As for `O=C(CSc1nc2cc(C(=O)O)ccc2c(=O)n1-c1ccc(F)cc1)Nc1ccc(F)c(F)c1F`, the result was inactive.

As to `CCOc1ccc(C(=O)Nc2cc3c(cc2N2CCCC2)n(CC)c(=O)n3CC)cc1OCC`, the outcome was inactive.

For the molecule `O=C(Nc1ccc2snnc2c1)N1CCOCC1`, the molecule was called inactive.

Consider `COc1cc(C(=O)N2Cc3cc4ccccc4nc3C2C)cc(OC)c1OC` (stereo unspecified), for which the call was inactive.

Take `CCN(CC)S(=O)(=O)c1ccc(NC(=O)c2ccc(Cl)nc2)cc1`: the result was inactive.

In the case of `Nn1c(SCCOc2ccccc2)nnc1-c1cccnc1`, the molecule was classed as inactive.

Take `Nn1c(SC/C=C/c2ccccc2)nnc1-c1cccnc1`: the molecule was classed as inactive.

As for `COc1cccc(-c2ccc3c(c2)[C@H]2[C@H](CCN2C(=O)C2CCC2)[C@@H](CO)N3)c1`, the result was inactive.

For the molecule `CCN(CC)CCNC(=O)c1cn(CC)c2ccc(S(=O)(=O)N3CCc4ccccc4C3)cc2c1=O`, the result was inactive.

On to `O=C(Nc1ncc2c(n1)CC(c1ccco1)CC2=O)c1ccccc1` (stereo unspecified), for which the call was inactive.

For the molecule `O=C(Nc1ccc(F)cc1)NC1CCN(Cc2nnnn2Cc2ccco2)CC1`, the outcome was inactive.

With `COC(=O)C1C(=O)C=C(Nc2ccc(F)cc2)CC1c1ccc(OC)cc1` (stereo unspecified), the call was inactive.

For `Cc1ccc(-c2nnc(N3CCN(C(=O)CSc4ncn[nH]4)CC3)c3ccccc23)cc1`, the molecule was called inactive.

Regarding `COc1ccc(NC(=O)c2ccc(-n3cncn3)c([N+](=O)[O-])c2)cc1OC`, the outcome was inactive.

For the molecule `O=C(Nc1ccc(N2CCOCC2)c(Cl)c1)c1cccnc1`, the molecule was called inactive.

In the case of `CN(Cc1ccccc1)C(=O)CCS(=O)(=O)c1ccc2c(c1)NC(=O)CS2`, the molecule was called inactive.

For the molecule `COc1cc(/C=C/C(=O)Nc2cccnc2)cc(OC)c1OC`, the call was inactive.

As for `Cc1cc(C(=O)CSc2nncs2)c(C)n1-c1ccc2c(c1)OCO2`, the molecule was called inactive.

Regarding `Cc1ccccc1-n1c(SCC(=O)N(C)C2CCS(=O)(=O)C2)nc2ccccc2c1=O` (stereo unspecified), the outcome was inactive.

For `CC(=O)c1ccc(N2CCN(c3ncccn3)CC2)c([N+](=O)[O-])c1`, the molecule was called inactive.

Turning to `Cc1ccc(S(=O)(=O)N(C)C)cc1NC(=O)CSc1nncs1`, the molecule was called inactive.

For the molecule `Cn1nnc2cc(C(=O)N3CCC(c4ccccc4)C3)ccc21` (stereo unspecified), the outcome was inactive.

With `O=C(CSc1nncs1)N1c2ccccc2Sc2ccccc21`, the call was inactive.

Turning to `Cc1cc(C)n2nc(C(=O)Nc3cccnc3)nc2n1`, the molecule was classed as inactive.

On to `CN(C(=O)CSc1nc2ccccc2c(=O)n1-c1ccccc1Cl)C1CCS(=O)(=O)C1` (stereo unspecified), for which the call was inactive.

Regarding `O=C(Nc1ccc2nccnc2c1)c1cnccn1`, the outcome was inactive.

For the molecule `O=C(Nc1ncc2c(n1)CC(c1ccco1)CC2=O)c1ccco1` (stereo unspecified), the activity change, negative = cytotoxicity was 20% [at 6 µM].

The values are drawn from PubChem BioAssay AID651899 (Broad Institute, 2012).
